Screening data (PubChem BioAssay)
Only some compounds are listed: those with a hit (about 1.6% of all), similar ones and a draw of the others.
KCNQ2 block: blocks the rat KCNQ2 potassium channel. O88943. CHO-K1 KCNQ2, FluxOR thallium flux, 20 min; hits give low values. B-score at 10 µM. actives 1.1% (n = 310,000). AID 2156;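 active = fluorescence ratio B-score at most minus 3 library SDs, with starting brightness B-score within 2 library SDs, cut at about -5.5 in these data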
KCNQ2 pot: potentiators of rat KCNQ2 potassium channel; O88943; CHO-K1 KCNQ2, FluxOR thallium flux fluorescence; hits give high values; B-score at 10 µM; actives 0.54% (n = 310,000); AID 2239;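 active = fluorescence ratio B-score at least 3 SD of library B-scores, with initial fluorescence B-score within 3 of them, cut at about 5.3 in these data; same plate scores as AID 2156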;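 note: B-score of peak minus minimum over baseline fluorescence ratio after K+ and Tl+ stimulus; positive B-score means potentiation of KCNQ2 with more thallium influx and brighter signal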
KCNQ2 block conf: rat KCNQ2 channel inhibition, confirmatory screen | shares compounds with KCNQ2 block | KCNQ2-expressing cells, thallium flux; hits give low values | activity change, negative = inhibition, % at 10 µM | actives 57% (n = 1,000) | AID 493025;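 note: 0% = vehicle wells and values are ratio percent relative to vehicle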
KCNQ1 spec: selectivity of KCNQ2 inhibitors against human KCNQ1 | shares compounds with KCNQ2 block | KCNQ1-expressing cells, FluxOR thallium flux fluorescence; hits give low values | activity change, negative = inhibition, % at 10 µM | actives 15% (n = 1,000) | AID 493026;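 active = activity change at least 3 SD of negative controls below their mean in both duplicate wells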;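 note: CHO cells stably transfected with KCNQ1 and depolarized by potassium stimulus; peak minus minimum fluorescence over baseline after thallium addition; 0% = vehicle negative control and -100% = blank without thallium stimulus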
Target sequence (P51787 whole entry, looked up): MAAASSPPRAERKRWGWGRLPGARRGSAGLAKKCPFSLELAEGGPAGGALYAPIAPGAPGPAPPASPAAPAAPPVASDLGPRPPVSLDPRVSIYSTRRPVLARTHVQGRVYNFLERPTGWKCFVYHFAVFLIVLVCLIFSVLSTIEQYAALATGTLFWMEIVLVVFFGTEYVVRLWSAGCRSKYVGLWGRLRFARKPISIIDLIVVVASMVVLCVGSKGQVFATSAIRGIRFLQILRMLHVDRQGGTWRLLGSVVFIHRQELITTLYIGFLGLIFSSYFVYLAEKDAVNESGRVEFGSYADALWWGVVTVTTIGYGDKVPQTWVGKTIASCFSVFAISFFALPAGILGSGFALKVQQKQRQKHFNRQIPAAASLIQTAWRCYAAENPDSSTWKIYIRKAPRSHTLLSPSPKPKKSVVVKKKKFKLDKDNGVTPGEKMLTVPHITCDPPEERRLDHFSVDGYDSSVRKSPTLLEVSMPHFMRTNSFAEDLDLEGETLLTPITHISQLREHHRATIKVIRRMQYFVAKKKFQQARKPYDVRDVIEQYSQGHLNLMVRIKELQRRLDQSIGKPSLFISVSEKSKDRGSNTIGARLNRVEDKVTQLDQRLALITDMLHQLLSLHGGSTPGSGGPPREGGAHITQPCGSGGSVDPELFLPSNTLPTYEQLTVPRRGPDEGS
CHO parental ctr: counter-screen for KCNQ2 inhibitors: effect in parental CHO cells | thallium flux counter-screen; hits give low values | shares compounds with KCNQ2 block | AID 493029 | activity change, % at 10 µM | actives 14% (n = 1,000);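 note: 0% = vehicle negative controls with stimulus buffer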
KCNQ2 inh confirm: blocks rat KCNQ2 current in automated patch clamp; shares compounds with KCNQ2 block; actives 49% (n = 550); calls only at 10 µM; KCNQ2-expressing cells
An asterisk follows results filed as active; i = inactive; nt = no result shown; + = active, no number. Unless noted, the rule behind the calls is not given here.

SMILES | KCNQ2 block | KCNQ2 pot | KCNQ2 block conf | KCNQ1 spec | CHO parental ctr | others
COc1cc(OC)c2c(=O)cc(-c3ccccc3)oc2c1 | i | nt | nt | nt | nt
Cc1ccc(Sc2c(C)nn(C(=O)c3cccc(S(=O)(=O)N4CCOCC4)c3)c2C)cc1 | -9* | -9 | -33%* | i | i | KCNQ2 inh confirm=i
CCN1CCN(CCNC(=O)c2ccc(/C=C3/Sc4ccccc4N(Cc4ccccc4C)C3=O)cc2)CC1 | -13* | -13 | i | i | i
CCN(CC(=O)NCc1ccc(Cl)cc1)C(=O)CSc1cc(C)ccc1C | -8.2* | -8.2 | -22%* | i | i | KCNQ2 inh confirm=+
COc1cc(-c2cc(C(=O)Nc3c(Cl)cc(Cl)cc3Cl)c3ccccc3n2)cc(OC)c1OC | -7.2* | -7.2 | -25%* | i | i | KCNQ2 inh confirm=+
Cc1nc(N2CCC(C)CC2)c2c(C)c(C(=O)Nc3ccc(C)c(F)c3)sc2n1 | i | nt | nt | nt | nt
O=C(CCCC(=O)N(c1ccc(F)cc1)C(C(=O)NC1CCCC1)c1ccc(O)cc1)Nc1ccccn1 (stereo not drawn) | i | nt | nt | nt | nt
COc1ccc(/C=C2\SC(=O)N(CC(=O)NCCCn3ccnc3)C2=O)cc1 | i | nt | nt | nt | nt
CCOC(=O)C1CCN(C(=O)c2cc(COc3ccc(F)cc3F)on2)CC1 | i | 0.56 | nt | nt | nt
CNS(=O)(=O)c1ccc2ccccc2c1 | i | nt | nt | nt | nt
O=[N+]([O-])c1ccc(N2CCc3ccccc3C2)cc1 | -7.1* | -7.1 | i | i | i
CCc1ccc(C(C)NC(=O)C2(C)CC2(Br)Br)cc1 (stereo not drawn) | i | 0.22 | nt | nt | nt
CC(C(=O)NCC1CCCCC1)N(C)Cc1ccc(Cl)cc1 (stereo not drawn) | -6.7* | -6.7 | i | i | i
Cc1cc(C(F)(F)F)nn1Cc1n[nH]c(=S)n1-c1ccc(F)cc1 | i | 0.62 | nt | nt | nt
O=C(NC(=S)Nc1ccc(Cl)cc1)c1cncc(Br)c1 | i | 2.9 | nt | nt | nt
COc1cccc(Oc2ccc(C(F)(F)F)cc2NC(=O)c2cccc(F)c2)c1 | -7.1* | -7.1 | -26%* | i | i | KCNQ2 inh confirm=i
COc1cc(CNCCO)cc(Cl)c1OCc1ccc(Cl)cc1Cl | -9.8* | -9.8 | -41%* | -31%* | -31%* | KCNQ2 inh confirm=i
COc1ccc(Cl)cc1C(=O)NC(=S)Nc1ccccc1N1CCOCC1 | -12* | -12 | -28%* | i | i | KCNQ2 inh confirm=+
Cc1ccc(Sc2c(C#N)c(-c3ccccc3)nn2C)cc1 | -8.5* | -8.5 | i | i | i
CCN1C(=O)[C@@H]2Cc3c([nH]c4ccccc34)C(c3cc(OC)c(OC)c(OC)c3)N2C1=S (stereo partly drawn) | i | nt | nt | nt | nt
O=C(CN1C(=O)NC2(CCCC2)C1=O)OCc1cc(=O)n2cc(Br)ccc2n1 | i | 0.47 | nt | nt | nt
Cc1ccc(Cl)cc1N(CC(=O)NCc1ccccc1)S(C)(=O)=O | i | 1.3 | nt | nt | nt
O=C(NCC1CC1)Nc1cccc(C(F)(F)F)c1 | i | 0.9 | nt | nt | nt
CCOC(=O)C1CCN(C(=O)COc2ccc3c(C)cc(=O)oc3c2)CC1 | i | 2.1 | nt | nt | nt
Cc1ccc(N2C(=O)CS/C2=N\C(=S)Nc2ccccc2)cc1 | i | 1.8 | nt | nt | nt
SMILES | KCNQ2 block | KCNQ2 pot | KCNQ2 block conf | KCNQ1 spec | CHO parental ctr | others
O=C(NC(NCc1ccccc1)C(Cl)(Cl)Cl)c1cccnc1 (stereo not drawn) | i | nt | nt | nt | nt
Cc1ccc(NC(=O)N2N=C(c3ccc(F)cc3)CC2c2ccc(F)cc2)cc1 (stereo not drawn) | -7.9* | -7.9 | i | i | i
Cc1ccc(N2C(=O)N(CC(=O)NCc3ccccc3Cl)C(=O)C2C)cc1 (stereo not drawn) | -6.6* | -6.6 | -28%* | i | i | KCNQ2 inh confirm=+
CCC(C)(C)NC(=O)c1ccccc1Oc1ccccc1 | i | nt | nt | nt | nt
Cc1ccc(C(=O)N/C(=C\c2ccco2)C(=O)NCCN2CCOCC2)cc1C | i | 0.56 | nt | nt | nt
COc1cc(OC)cc(C(=O)Nc2ccc(N(C)C)c3ccccc23)c1 | i | 0.66 | nt | nt | nt
CC(C)(C)C(=O)NC1(C(F)(F)F)NC(=O)N(c2ccc(F)cc2)C1=O (stereo not drawn) | i | 2.7 | nt | nt | nt
Cc1ccc2nc(-c3ccccc3)cc(C(=O)N3CCc4ccccc4C3)c2c1 | -8.3* | -8.3 | i | i | i
COC(=O)C(CC(=O)c1cccc(OC)c1)c1ccc(F)cc1 (stereo not drawn) | i | nt | nt | nt | nt
Cc1ccc(NCCC(=O)c2cccs2)cc1C | -6.7* | -6.7 | i | i | i
Cc1cccc2sc(NNC(=O)c3cc(=O)c4ccccc4o3)nc12 | i | 0.27 | nt | nt | nt
CSCCC(NC(=O)c1ccco1)C(=O)N(C)CC(=O)Nc1c(Cl)cccc1Cl (stereo not drawn) | i | 0.67 | nt | nt | nt
CC(C)[C@H](NC(=O)OCc1ccccc1)C(=O)OCC(=O)NCCc1ccccc1 | -7.1* | -7.1 | i | i | i
COc1cccc(C2=Nn3c(nnc3-c3ccccc3O)SC2)c1 | i | nt | nt | nt | nt
COc1ccc(S(=O)(=O)N2Cc3ccccc3CC2C(=O)Nc2ccc3c(c2)OCO3)cc1 (stereo not drawn) | i | nt | nt | nt | nt
Cc1ccccc1CC(=O)NCC1CCCCC1 | i | 4.2 | nt | nt | nt
Cc1ccc(F)cc1NCC(=O)Nc1ccc(Cl)cc1F | i | nt | nt | nt | nt
Cc1c(Cl)cccc1NC(=O)CCN1CCN(C)CC1 | i | 1.3 | nt | nt | nt
CC1CC(C)CN(C(=O)c2ccc(NS(=O)(=O)c3ccc4[nH]c(=O)[nH]c4c3)cc2)C1 (stereo not drawn) | i | nt | nt | nt | nt
CCOC(=O)CSc1nnc(-c2ccco2)n1-c1ccccc1 | i | nt | nt | nt | nt
CC(C)(C)n1nnnc1C(c1cccs1)N1CCCC2(CCCCC2)C1 (stereo not drawn) | -7.5* | -7.5 | -33%* | -38%* | -30%* | KCNQ2 inh confirm=i
CCN(CC)S(=O)(=O)c1ccc(N2CCOCC2)c(NC(=S)NC(=O)c2ccco2)c1 | -7.3* | -7.3 | -34%* | i | i | KCNQ2 inh confirm=+
COc1ccc(CCN2CC(C(=O)N3CCC(O)(c4ccccc4)CC3)CCC2=O)cc1 (stereo not drawn) | i | nt | nt | nt | nt
CC(=O)N1CCN(C(=O)COC(=O)CNC(=O)c2ccccc2C)CC1 | i | 2.3 | nt | nt | nt
CC(=O)c1c(Cl)nc2ccc(Br)cc2c1-c1ccccc1 | i | nt | nt | nt | nt
CC(C)Oc1ccc(S(=O)(=O)N2CCCCC2)cc1NC(=O)C1CCC1 | i | nt | nt | nt | nt
O=C(NNC(=O)c1cc(Cl)ccc1O)c1cccc(S(=O)(=O)N2CCOCC2)c1 | i | nt | nt | nt | nt
COCCNC(=O)C(c1ccc(C)cc1)N(C(=O)CCC(=O)Nc1ccccn1)c1ccccc1C (stereo not drawn) | i | 0.25 | nt | nt | nt
